Measured values reported in PubChem BioAssay (NCI).
The panel holds about 83,000 compounds, 20% with a hit somewhere; the sample as a whole holds those more often.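 Interpretation: 100, growth as untreated; towards 0, rising growth inhibition; 0, no net growth; 0 to -100, cell death. Compounds scoring below 10 were considered active.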 Unmarked numbers belong to inactive results. Active and inactive are the calls of the source.

system: M14 melanoma; experiment: NCI-60 one-dose screen, 48 h (100 = growth as untreated, 0 = no growth, -100 = all killed); conditions: 10 µM unless noted

SMILES	growth
CC(=O)O[C@H]1C(=O)[C@@]2(C)C([C@H](OC(=O)c3ccccc3)[C@]3(O)C[C@H](OC(=O)[C@H](O)[C@@H](NC(=O)c4ccccc4)c4ccccc4)C(C)=C1C3(C)C)[C@]1(OC(C)=O)CO[C@@H]1C[C@@H]2O (stereo partly specified)	20%
CCCCCCCC/C=C/CCCCCCCC1=NC(C)(C)CN1CC(C)O (stereo unspecified)	31.8%
COc1cc(C2NC(c3ccc(Cl)cc3)C(C)C(=NC(=O)c3cnccn3)C2C)cc(OC)c1OC (stereo unspecified)	96.9%
C[C@@H]1CC[C@H]2[C@@H](C)C(O)O[C@@H]3O[C@]4(C)CC[C@@H]1[C@]32OO4 (stereo partly specified)	29.8%
C/C(=C\CCc1ccsc1)CC/C=C(\C)CCCN1CCN(CCO)CC1	14.2%
CN1COc2ccc3ccccc3c2C1	86.4%
COc1ccc(-c2cnnn2-c2cc(OC)c3c(c2)OCO3)cc1	10.6%
Nc1c2ccccc2nc2ccccc12 (tested in a mixture with another compound)	17.1%
CCOC(=O)C1=C(C)N2C(=NC3=C(CCC/C3=C\c3ccc(Cl)cc3)C2c2ccc(Cl)cc2)S1 (stereo unspecified)	-40.8% (active)
C=C(C)[C@H]1CC/C(C)=C/CC[C@]2(C)O[C@H]2CC/C(C=O)=C\C1O (stereo partly specified)	115%
CCN(CC)CCCCNc1c2ccccc2[n+](C)c2c1[nH]c1ccccc12	-28.4% (active)
Cn1cc(-c2csc(-c3c[nH]c4ncccc34)n2)c2cc(F)cnc21	58.7%
Nc1ccccc1-c1ccc([N+](=O)[O-])cc1	44.7%
Cc1ccc(NC(=O)Nc2ccc(-c3cccnc3)cc2N2CCC(CO)CC2)cc1	27.1%
NNC(=O)C1CC2c3ccccc3C1c1ccccc12 (stereo unspecified)	111%
O=C(OC[C@H]1O[C@H](OC(=O)c2cc(O)c(O)c(OC(=O)c3cc(O)c(O)c(O)c3)c2)[C@H](OC(=O)c2cc(O)c(O)c(OC(=O)c3cc(O)c(O)c(O)c3)c2)[C@@H](OC(=O)c2cc(O)c(O)c(OC(=O)c3cc(O)c(O)c(O)c3)c2)[C@@H]1OC(=O)c1cc(O)c(O)c(OC(=O)c2cc(O)c(O)c(O)c2)c1)c1cc(O)c(O)c(OC(=O)c2cc(O)c(O)c(O)c2)c1	17.6%
NS(=O)(=O)c1ccc(NC2=C(Cl)C(=O)c3ccccc3C2=O)cc1	99.9%
CCOC(=O)C1=C(COCCN)NC(C)=C(C(=O)OC)C1c1ccccc1Cl (stereo unspecified)	48.6%

SMILES	growth
Cc1cc2c(C#N)n3c(c2cc1C)C(=O)C(c1ccccc1)Oc1ccccc1-3 (stereo unspecified)	36.8%
CN(C)c1nc(N)nc(Cn2c(-c3nonc3N)nc3ccccc32)n1	72.7%
COC(=O)[C@]1(C(C)C)N[C@H](c2cn(-c3ccccc3)nc2-c2ccccc2)[C@@H]2C(=O)N(c3ccc(Cl)cc3)C(=O)[C@@H]21	87.6%
CCOC(=O)/C(=C/c1ccccc1)C(=O)c1ccccc1	66.1%
Cn1cnc([N+](=O)[O-])c1S(=O)(=O)Oc1ccc(Cl)cc1	61%
O=C(/C=C/c1ccccc1Cl)c1ccc(O)cc1	76.8%
O=C(Cc1ccccn1)C(F)(F)C(F)(F)C(F)(F)F	110%
Cn1c(=O)c2nc(SCc3ccccc3)n(C)c2n(C)c1=O	107%
COc1ccc2c(c1)nc(N)c1c3ccccc3cn21	63.1%
O=C(/C(=C/c1cccc([N+](=O)[O-])c1)c1ccccc1)c1ccccc1	46.4%
O=C(C(=O)N1CCCCC1)c1ccc(OC2OC(CO)C(O)C(O)C2O)cc1 (stereo unspecified)	99.1%
O=NC1CC=CCC1c1ccccc1 (stereo unspecified)	105%
CCC(C)(C)C(=O)O[C@H]1C[C@@H](C)C=C2C=C[C@H](C)[C@H](CC[C@@H]3C[C@@H](O)CC(=O)O3)[C@H]21	59.3%
COc1ccc2[nH]cc(/C=C3/C(=O)Nc4ccc(F)cc43)c2c1	98.2%
C[C@]12CC[C@@H]3c4ccc(O)cc4CC[C@H]3[C@@H]1CC[C@@H]2NS(=O)(=O)c1cccc(Br)c1	68.9%
NC(=O)NN=C(C1CC1)C1CC1	106%
CCC1=C(c2ccc(OC)cc2)C(C)(C)Oc2c1ccc(O)c2CN1CCCC1	-75.8% (active)
CN(C)c1ccc(/C=C\c2ccnc3ccccc23)cc1	83.9%
